Sampled rows, rich in hits. Any-hit rate of the full collection: about 11%.
3T3 cytotox: Cytotoxic Profiling in NIH 3T3 Cell Line of Diverse Libraries Using Quantitative High-Throughput Screening; NIH 3T3 viability, CellTiter-Glo ATP luminescence, 48-72 h; Potency, µM (top dose mostly 96.7 µM), for inactives: top-dose activity change, negative = cytotoxicity, usual class: inhibitors; hit rate 4.3% among 94,000; AID 1345082, 2018; further: nearly all actives have a fitted effect of over 55% in size
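ATP-dependent luminescence (CellTiter-Glo) served as the viability signal for NIH 3T3 cells treated with compound for 48 or 72 hr at 37 °C.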
hNpr1 antagonist: Natriuretic polypeptide receptor (hNpr1) antagonism - Primary qHTS. Potency, µM (top dose mostly 46.3 µM), for the others: at the highest dose activity change, negative = inhibition, hits mostly inhibitors. HEK293 hNpr1 GloSensor cGMP, ANP-stimulated luminescence. Atrial natriuretic peptide receptor 1 (Homo sapiens), P16066. AID 1347048, 2019. hit rate 1.6% among 76,000; calls by dose curve; further: nearly all actives have a fitted effect of over 60% in size
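HEK293 cells stably expressing human Npr1 and cGMP GloSensor pGS-40F, loaded 2 h with 2% GloSensor reagent, given compound 30 min at room temperature. Luminescence read before and 20 min after 0.1 nM hNppA.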
HEK cytotox: Cytotoxic Profiling in HEK 293 Cell Line of Diverse Libraries Using Quantitative High-Throughput Screening. Potency, µM (highest dose often 115 µM), inactives show at the highest dose activity change, negative = cytotoxicity, actives largely listed as inhibitors. HEK 293 viability, ATP luminescence (CellTiter-Glo), 48-72 h. hit rate 6.6% among 94,000. AID 1345083, 2018; further: nearly all actives have a fitted effect of over 60% in size
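HEK 293 seeded at 250 cells/well receive compound via pintool. After 48 or 72 hr at 37 degree Celsius, 5% CO2 and 95% humidity, CellTiter-Glo is dispensed and luminescence read following 10 min at room temperature.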
FLuc inh: Firefly luciferase inhibition profiling of diverse chemical library using quantitative high-throughput screening. Potency, µM (series often up to 115 µM), actives largely listed as inhibitors. purified P. pyralis luciferase, luminescence, biochemical. hit rate 2.5% among 76,000; further: nearly all actives have a fitted effect of over 65% in size
Target sequence (P08659 whole entry, looked up): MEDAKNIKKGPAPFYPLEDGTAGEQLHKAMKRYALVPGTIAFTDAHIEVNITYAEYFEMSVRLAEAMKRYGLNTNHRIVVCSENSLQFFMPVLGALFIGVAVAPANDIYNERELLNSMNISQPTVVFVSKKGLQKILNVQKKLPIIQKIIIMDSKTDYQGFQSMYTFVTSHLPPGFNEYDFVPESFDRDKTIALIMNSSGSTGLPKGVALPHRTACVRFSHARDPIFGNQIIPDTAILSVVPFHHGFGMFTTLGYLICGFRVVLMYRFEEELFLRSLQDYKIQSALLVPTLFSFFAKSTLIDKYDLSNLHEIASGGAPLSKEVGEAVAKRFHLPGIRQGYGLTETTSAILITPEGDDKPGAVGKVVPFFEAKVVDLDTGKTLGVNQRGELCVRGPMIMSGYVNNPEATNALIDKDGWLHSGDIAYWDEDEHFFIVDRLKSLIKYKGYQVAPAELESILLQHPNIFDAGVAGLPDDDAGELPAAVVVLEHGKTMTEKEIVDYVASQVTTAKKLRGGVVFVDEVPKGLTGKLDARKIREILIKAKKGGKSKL
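Inhibitors were tested against purified firefly luciferase in a biochemical, low-substrate format (both substrates at 10uM) and luminescence measured with a CCD imager.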
Numbers without * were called inactive; i = inactive; ? = inconclusive; nt = not tested or not shown; ! = a repeat was not active; [ ] = remark or other dose. Unless noted, the call rests on the fitted dose curve; in most records, active means well fitted curve in the direction sought with a large enough effect; inconclusive means small, poorly fitted or top-dose-only effect, or another doubt; inactive means no such curve, though single readings can be large; an effect the other way counts as inactive or inconclusive. On the % scale 0 is the no-effect control and ±100 the full control effect; potency means the concentration at half of the fitted maximal effect.

SMILES	3T3 cytotox	hNpr1 antagonist	HEK cytotox	FLuc inh
COc1ccc2nc([C@H]3CCN(Cc4cccc(Cl)c4)C3)[nH]c2c1	?	?	?	i
Cc1cnc(C(=O)NCCc2ncc(C)n2C2CCC2)cn1	-24%	3%	-9%	i
N#Cc1ccc(CN2C3CCC2CN(C(=O)c2ccncc2)C3)cc1	?	-7%[70.6 µM]	?	i
CN(C)CCNC(=O)c1nc2nc(-c3ccccc3)c(-c3ccccc3O)cc2n1C	79µM*	?	?	i
CCN1c2cc(C(=O)Nc3ccc4c(c3)CCC4)ccc2C(=O)N2CCCCC21 (stereo unspecified)	13µM*	1%	22µM*	?
CC(C)NC(=O)c1ccccc1OCC1CCCN(CC2=Cc3ccccc3OC2)C1 (stereo unspecified)	?	-20%	35µM*	i
CS(=O)(=O)N(Cc1ccccn1)C1CN(C(=O)CCc2c[nH]c3ccccc23)C1	-17%	nt	3%	nt
O=C1[C@H]2CC[C@H](CN(Cc3ccc(-n4ccnc4)cc3)C2)N1CC1CCC1	40µM*	?	?	i
O=C(c1nnc(COc2ccc(F)c(F)c2)n1-c1ccccc1)N1CCC[C@@H]1c1cccc(F)c1	10µM*	-11%	?	i
Cc1ccccc1C(=O)NC1CCCN(CCn2nc3n(c2=O)CCCC3)C1 (stereo unspecified)	-7%	nt	-4%	nt
O=C(NCc1ccccn1)c1ccc2nnc(-c3ccc(F)cc3)n2c1	-8%	nt	i	nt
CCNC(=O)O[C@@H]1CO[C@H]2[C@@H]1OC[C@@H]2NC(=O)Nc1ccc(C(C)C)cc1	0%[174 µM]	2%[70.6 µM]	-20%[172 µM]	i
CN(CCc1ccccn1)C(=O)CCC[C@@H]1[C@H]2CCCN3CCC[C@@H](CN1Cc1cccnc1)[C@@H]23	-6%	1%	3%	i
Cc1ccc(-c2ccccc2CN2CCN(C(=O)NC3CCCC3)CC2)cc1Cl	20µM*	nt	22µM*	nt
COC(=O)[C@@H]1Cc2c([nH]c3ccccc23)[C@H]2C[C@@H](NCc3cccnc3)C[C@@H](c3ccc(F)c(F)c3)N21	?	-2%	25µM*	i
COCc1nc(-c2ccc(OC3CN(C(=O)c4ccc(OC)cc4)C3)cc2)no1	?	1.4µM*	?	i
O=C(NC1CCCC1)C1CCCN1C(=O)c1cccc(-c2cccnc2)c1 (stereo unspecified)	1%	nt	i	nt
CCc1ccccc1S(=O)(=O)N1C[C@@H]2C(=O)N(C(CC)c3cccs3)C(=O)[C@@H]2C1 (stereo partly specified)	?	-3%	?	i
O=C(Nc1cccc(-c2ccc(N3CCOCC3)nn2)c1)Nc1cc(Cl)ccc1Cl	-17%	-19%	-15%	1µM*
NCc1ccc(-c2cc(C(F)(F)F)ccc2Cl)cc1	25µM*	nt	28µM*	nt
O=C(c1ccccc1Cl)N1CCN(c2cc(-c3ccccc3)[nH]n2)CC1	?	-13%	20µM*	i
CCCNC(=O)c1cccc2c1CCN2S(=O)(=O)c1ccc(C)cc1	?	?	?	i
COc1ccccc1Nc1ccnc(N2CCCC(C(=O)NCCc3ccccc3)C2)n1 (stereo unspecified)	16µM*	nt	?	nt
Oc1ccccc1CN1CCNc2cnc(OCc3cccnc3)cc2C1	-19%[138 µM]	?	100µM*	i
CCC(C)NC(=O)C1CCCN(Cc2cccc(-c3ccsc3)c2)C1 (stereo unspecified)	?	nt	45µM*	nt
SMILES	3T3 cytotox	hNpr1 antagonist	HEK cytotox	FLuc inh
CN(Cc1ccc(F)cc1)Cc1ccc(-c2ccccc2)cc1	-9%[138 µM]	0%[70.6 µM]	0%[172 µM]	i
CCN1CCN(c2nc3c(s2)CN(C(=O)c2ccncc2)CC3)CC1	1%	-2%	?	i
C1CNCC(c2nc(CCOCC3CC3)no2)C1 (stereo unspecified)	i	3%	?	i
Cc1ccc(CN2C[C@H]3CN(Cc4cccc(OC(F)(F)F)c4)CCN3C2=O)cc1	45µM*	-18%[70.6 µM]	63µM*	i
CC(C)C[C@@H]1N[C@H](C(=O)N2CCN(C)CC2)Cc2cn(Cc3cccnc3)c3cccc1c23	-9%	2%	-12%	i
COc1ccccc1C(=O)N1CCc2nc(C(C)C)nc(-c3ccc(O)cc3)c2C1	-28%	0%	-10%	i
O=C(Cc1ccc(N(Cc2cccc(F)c2)C(=O)c2ccco2)cc1)Nc1ccccc1	35µM*	0%	45µM*	i
Cc1nc(C)c(C(=O)N2CC(Oc3ccc(-c4nc(-c5ccccc5)no4)cc3)C2)s1	-14%	-8%	?	13µM*
OCCOc1ccccc1CN1CCCC(Nc2ccc(F)c(F)c2)C1 (stereo unspecified)	-35%	-1%	-20%	i
COc1cccc([S+](=O)([O-])N2CCc3nc(C(C)C)nc(-c4ccc(Cl)cc4)c3CC2)c1	1%	nt	-15%	nt
COc1ccccc1-c1cccc(C(=O)N2CCC[C@H]2C(=O)NCC(F)F)c1	-18%	nt	-24%	nt
CN(C)CCNC(=O)c1nc2nc(-c3ccccc3)c(-c3cccc(Cl)c3)cc2n1C	10µM*	-20%[70.6 µM]	28µM*	i
O=C(Nc1cccc(Cl)c1)c1ccnc(-c2nnc3ccc(N4CCOCC4)nn23)c1	?	-9%[70.6 µM]	?	i
O=C(Cc1ccccn1)NCCNC(=O)c1ccc(-c2cncnc2)cc1	?	nt	89µM*	nt
O=C(c1ccccn1)N1CCC2(CC1)CC(c1cccc(C(F)(F)F)c1)=NO2	-28%	nt	?	nt
CCOC(=O)N1CCC(N2CCc3nc(-c4ccc(Cl)cc4)[nH]c3C2)C1 (stereo unspecified)	?	-2%	?	i
O=C(NCc1cccs1)c1ccc2nnc(Cc3ccc(Cl)cc3)n2c1	?	nt	45µM*	nt
O=C(c1cc2n(n1)CC(c1ccc(Cl)cc1)OC2)N1CCN(c2ccccc2)CC1 (stereo unspecified)	?	20µM*	?	i
COc1cccc(-c2cc3c(=O)n(CCNC(=O)c4cc(C)cc(C)c4)ccn3n2)c1	-15%	-22%	-18%	?
Cc1cc(OC2CN(C(=O)c3ccccn3)C2)ccc1F	?	-7%[70.6 µM]	79µM*	?
COC(=O)C1=C(C)N=C2SC=C(CC(=O)NC3CC3)N2C1c1cccc(OC)c1 (stereo unspecified)	-4%	-19%	?	i
CN(C)C(=O)CNC(=O)c1cccc(-c2ccc(C(F)(F)F)cc2)c1	?	nt	40µM*	nt
Fc1ccc(-c2nnc3ccc(N4CCN(c5ccccn5)CC4)nn23)nc1	?	-2%[70.6 µM]	-6%[172 µM]	i
O=C(NCC(F)F)C1CCCN1C(=O)c1cccc(-c2cccnc2)c1 (stereo unspecified)	-13%	nt	-6%	nt
CCOC(=O)C[C@@H]1C[C@@H](C(C)C)[C@H](CNS(=O)(=O)c2ccc(NC(C)=O)cc2)C=C1C	?	-5%	?	i
COc1ccccc1OCCNC(=O)c1ccc2c(c1)C(O)CCCCCN2C (stereo unspecified)	?	-13%	?	i

Bioassay records from PubChem.
